Measured values: PubChem BioAssay (NCI)
This is part of a sample that, as a whole, favours compounds with a hit. Of some 79,000 tested, about 15% had one in any assay. Values without a mark were called inactive. Rule as the data show it: active = growth inhibition above about 70%; inactive = the rest.

Assay: NCI Yeast Anticancer Drug Screen. Data for the cln2 rad14 strain (AID 165);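 also: 0% = growth equal to vehicle treated cultures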
Details: S. cerevisiae cln2 rad14 strain, at 50.0 µM, hits give high values
Method in brief: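 Yeast carrying cln2 and rad14 alterations (cell cycle control and DNA damage repair) were exposed to compounds. Growth inhibition was measured against vehicle-treated controls.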

| SMILES | growth inhibition |
| --- | --- |
| CC12CCC(CC1)C(C)(C)O2 | 9.6% |
| C=C1C(=O)OC2CC(C)C3(O)CCC(=O)C3(C)CC12 (stereo not given) | 4.45% |
| COc1c2c(c3c(c1OC)c(=O)c1ccccc1n3C)OCO2 | 8.5% |
| CC1OC23CCCCC2C(C#N)(C#N)C1(C#N)C(=N)O3 (stereo not given) | -22.9% |
| Cc1ccc(/C=C2/N=C(N/N=C\c3ccccc3)NC2=O)cc1 | 1.75% |

Assay: NCI Yeast Anticancer Drug Screen. Data for the bub3 strain (AID 167)
Details: S. cerevisiae bub3 mutant strain, at 50.0 µM, hits give high values
Method in brief: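 Readout: yeast growth inhibition, expressed relative to vehicle-only wells. The test organism is a mutant strain from a panel with lesions in DNA repair or checkpoint genes.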

| SMILES | growth inhibition |
| --- | --- |
| C=CC(COC(=O)C(C)(C)OC(C)=O)c1ccc(OC(=O)C(C)C)c(OC)c1 (stereo not given) | -9% |
| O=C1CC(c2ccccc2)NCCCCN2CC(CN1)C(C(O)c1ccccc1)C2=O (stereo not given) | -44.6% |
| Cc1nc(-[n+]2nc(-c3ccccc3)nn2-c2ccccc2)sc1C | -26.8% |
| COC(=O)c1cc(C#N)[nH]c1-c1ccsc1 | -3.4% |
| N/N=C(\C(=O)Nc1ccc([N+](=O)[O-])cc1)C(C1=Nc2cc([N+](=O)[O-])ccc2NC1)[N+](=O)[O-] (stereo not given) | 5% |
| Cc1cc(S(=O)(=O)O)c(NC(=O)c2oc3cc(O)ccc3c(=O)c2C)cc1Cl | -8.35% |
| COc1cc([C@H]2OC[C@@H]3C(c4cc(OC)c5c(c4)OCO5)OC[C@H]23)cc(OC)c1OC (stereo not given in full) | -1.35% |
| COc1cc2c3cc1Oc1c(OC)c(OC)cc4c1C(Cc1ccc(O)c(c1)-c1cc(ccc1OC)CC3N(C)CC2)N(C)CC4 (stereo not given) | 8.85% |
| COc1ccc(OC)c(N(CN2C(=O)CCC2C(=O)O)C(C)=O)c1 (stereo not given) | -17.7% |
| O=C(O)c1cn(C2CC2)c2cc(N3CCNCC3)c(F)cc2c1=O | -19.5% |
